From ChEMBL document CHEMBL4513216, “Probing the Open Global Health Chemical Diversity Library for Multistage-Active Starting Points for Next-Generation Antimalarials” (ACS Infect Dis, 2020)
Out of some 65,000 compounds screened, about 2,100 (3.2%) showed an effect of 50% or more. The median lay at about -52%. For the sample, strong results were picked, then their nearest neighbours and some compounds at random.

The compounds below were run on Plasmodium falciparum (assay: Screen against P. falciparum Asexual Blood Stage (ABS), at 5uM). Details: tested at 5 uM.
Type: functional, Dd2

With `CCCC(=O)N1CCCN(C(=O)c2oc(C)nc2C)CC1` as the compound, how does the INHIBITION read?
The INHIBITION was -111%.

Which INHIBITION does the source give for `Cn1c(=O)c2c(n3ncnc13)NC(=O)CC2c1cccc(Br)c1` (centres undefined) here?
The INHIBITION was -61.2%.

For `CCN(CC)S(=O)(=O)N1CC[C@H](c2ccccc2)[C@H]2NCCCC[C@H]21`, which INHIBITION is on record?
Its INHIBITION is 57.7%.

For `Fc1ccc(Nc2ccc(C3CCN(Cc4ncc[nH]4)CC3)nc2)nc1`, which INHIBITION is on record?
Its INHIBITION is 63.1%.

Which INHIBITION does the source give for `N#Cc1ccc(CNCCS(=O)(=O)N2CCc3ccccc32)cc1` here?
Its INHIBITION is -57.5%.

Which INHIBITION does the source give for `Cc1ccnc(NC(=O)CCc2cnn(C)c2C)c1` here?
Its INHIBITION is -26.3%.

With `Cc1nc2cc(CNC(=O)C3CC(=O)N(C4CCCC4)C3)ccc2n1C` (centres undefined) as the compound, how does the INHIBITION read?
Its INHIBITION is -135%.

For `O=c1c(NCc2ccncc2)c(NCC(O)CN2CCOCC2)c1=O` (centres undefined), which INHIBITION is on record?
The INHIBITION was -27%.

For `O=C(c1ccc(Cl)cc1)N1CCn2c(nn(-c3cccc(Cl)c3)c2=O)C1`, which INHIBITION is on record?
Its INHIBITION is -1.25%.

For `CCC(CO)N(Cc1ccsc1)Cc1cccc(O)c1` (centres undefined), which INHIBITION is on record?
Its INHIBITION is 67.6%.

With `Cc1cc(F)ccc1S(=O)(=O)N1CCN(C)c2ccncc21` as the compound, how does the INHIBITION read?
Its INHIBITION is 22.6%.

With `O=C(c1ncccn1)N1C[C@H]2CCC[C@@]2(COc2ccccn2)C1` as the compound, how does the INHIBITION read?
The INHIBITION was 14.9%.

`O=C1N(Cc2cccc(F)c2F)CCCC1(O)CNCc1ccccn1` (centres undefined) was tested. Which INHIBITION did it give?
Its INHIBITION is 4.26%.

`Cc1cccn2cc(CN3CCCC(O)C3)nc12` (centres undefined) was tested. Which INHIBITION did it give?
Its INHIBITION is -34.8%.

How did the INHIBITION turn out when `O=C(Nc1cccnc1-n1cccn1)N1CCCC(N2CCCC2)C1` (centres undefined) was run?
Its INHIBITION is 26.8%.

For `CN1C(=O)CC[C@@H]2[C@H]1CCN2S(=O)(=O)c1cccs1`, which INHIBITION is on record?
The INHIBITION was 47.1%.

For `CS(=O)(=O)NCCCN1CCCC1c1ccsc1` (centres undefined), which INHIBITION is on record?
The INHIBITION was -73.1%.

For `CC(C)c1cc(C(=O)N2CCOC3(CCCC3)C2)no1`, which INHIBITION is on record?
The INHIBITION was -111%.

`Fc1ccc(CN2CCC3(CC2)CN(c2ccccn2)CCO3)cc1` was tested. Which INHIBITION did it give?
Its INHIBITION is 49%.

`CNC(=O)c1cn[nH]c1C1(C)CCCN(Cc2ccccn2)C1` (centres undefined) was tested. Which INHIBITION did it give?
The INHIBITION was 61.9%.

`Cn1cccc1-c1cc(C(=O)NCCCc2csc(N)n2)[nH]n1` was tested. Which INHIBITION did it give?
The INHIBITION was -75.5%.

`COc1nc2ccn(CCc3scnc3C)c(=O)c2cc1C#N` was tested. Which INHIBITION did it give?
Its INHIBITION is -31.6%.

Which INHIBITION does the source give for `CN1CC[C@@H]2[C@@H]1CCN2Cc1ccc2c(c1)OCO2` here?
The INHIBITION was 43%.

How did the INHIBITION turn out when `Cc1cnn(CCNCCCOc2ccc3c(c2)OCO3)c1` was run?
Its INHIBITION is 50.6%.

`COc1ccc(-n2cnnc2SCC(=O)NC(C)C)cn1` was tested. Which INHIBITION did it give?
The INHIBITION was -44.5%.

`Cc1cc2n(n1)CC(CNCc1ccc(-n3cccn3)cc1)CN2` (centres undefined) was tested. Which INHIBITION did it give?
Its INHIBITION is 53.4%.

With `Cc1cc(CN2CCC(CNS(=O)(=O)c3c(C)noc3C)CC2)c(C)o1` as the compound, how does the INHIBITION read?
Its INHIBITION is 28.4%.

Which INHIBITION does the source give for `COCCN1CCO[C@@H]2CN(C(=O)Cc3ccc(F)cc3)CC[C@@H]2C1` here?
Its INHIBITION is 12%.

How did the INHIBITION turn out when `O=C(NC1CCN(CC2CC2)C1)N1CCC(OC2CCCCC2)CC1` (centres undefined) was run?
The INHIBITION was 55%.

For `O=C(CCC(F)(F)F)N1CCCC(CO)(CC2CC2)C1` (centres undefined), which INHIBITION is on record?
The INHIBITION was -11.2%.

How did the INHIBITION turn out when `Cn1c(CN2CCOCC2)cc(=O)c(O)c1CN1CCCCC1` was run?
Its INHIBITION is -211%.

Which INHIBITION does the source give for `Cc1ccc(CN2CC[C@@H]3[C@@H](CO[C@H]3CN3CCN(C)CC3)C2)cc1` here?
The INHIBITION was -1.6%.

Which INHIBITION does the source give for `COc1ccc(OCc2sc(C3(O)CCCNCC3)nc2C)cc1` (centres undefined) here?
The INHIBITION was 14.8%.

Which INHIBITION does the source give for `Cc1cc2[nH]c(CN3CCCCC3c3cccc(F)c3)cc(=O)n2n1` (centres undefined) here?
Its INHIBITION is -64.9%.

How did the INHIBITION turn out when `N#Cc1ccc(C2CC(=O)Nc3c2cnn3C2CCCC2)cc1` (centres undefined) was run?
Its INHIBITION is 53.3%.

How did the INHIBITION turn out when `O=C(N1CCc2ccccc2CC1)C1(O)Cc2ccccc2C1` was run?
Its INHIBITION is 58.7%.

Which INHIBITION does the source give for `CCS(=O)(=O)N1C[C@H](c2nc(C)no2)C[C@H]2OCC[C@H]21` here?
Its INHIBITION is -101%.

With `CC(C)n1cc(C(=O)N2CCN(c3cccc(C(F)(F)F)c3)CC2)cn1` as the compound, how does the INHIBITION read?
Its INHIBITION is -46.5%.

How did the INHIBITION turn out when `c1cnc(Nc2cc(CCC3CCNCC3)ccn2)cn1` was run?
Its INHIBITION is -32%.

`Cn1cccc1C(=O)N1CCO[C@H]2[C@H](OCc3cccnc3)CC[C@@H]21` was tested. Which INHIBITION did it give?
The INHIBITION was -57.2%.

For `Fc1ccc(CN2CCOCC3(CCN(Cc4nccs4)C3)C2)cc1` (centres undefined), which INHIBITION is on record?
Its INHIBITION is 0.38%.

Which INHIBITION does the source give for `Cc1cc(C(=O)N(CCN(C)C)Cc2ccc(Cl)cc2)no1` here?
The INHIBITION was 53.4%.

How did the INHIBITION turn out when `CC(C)CC(=O)N1CC(=O)c2sc(Nc3ccc(F)cc3F)nc2C1` was run?
Its INHIBITION is -30.6%.

With `Cn1ccnc1CN1CCCCC1c1nc(-c2ccccc2)no1` (centres undefined) as the compound, how does the INHIBITION read?
Its INHIBITION is -149%.

`NCc1ccc(OC(F)F)cc1OC(F)F` was tested. Which INHIBITION did it give?
The INHIBITION was -38.5%.

For `O=C(NCc1ccnc(OCC(F)(F)F)c1)NCC1CCOC1` (centres undefined), which INHIBITION is on record?
The INHIBITION was -16%.

Which INHIBITION does the source give for `COc1cccc(C(O)CNC(=O)CC2CCCCC2)c1` (centres undefined) here?
Its INHIBITION is -143%.

How did the INHIBITION turn out when `Cc1cc(C)n(CC2CN(CC(=O)NCc3ccccn3)CCO2)n1` (centres undefined) was run?
The INHIBITION was -102%.

Which INHIBITION does the source give for `CC(C)c1cc(CN(C)C(=O)C(C)N2CCc3ccccc3C2)no1` (centres undefined) here?
Its INHIBITION is -28.5%.

For `c1cc(N2CCC3(COCc4cnc(NCC5CC5)nc43)C2)ncn1` (centres undefined), which INHIBITION is on record?
Its INHIBITION is -14.7%.

With `Cc1cccc(COc2ccc(C(C)N)cc2)c1` (centres undefined) as the compound, how does the INHIBITION read?
The INHIBITION was 8.28%.

For `Cc1noc(C)c1-c1n[nH]c2c1CN(S(=O)(=O)c1cccs1)CC2`, which INHIBITION is on record?
Its INHIBITION is -24.2%.

With `CCC[C@H]1CN(S(=O)(=O)c2ccccc2)C[C@@H]1N` as the compound, how does the INHIBITION read?
Its INHIBITION is 16.5%.

Which INHIBITION does the source give for `COCCn1c2c(ccc1=O)CC(NCc1cnn(C)c1)CC2` (centres undefined) here?
The INHIBITION was -23.6%.
